# Test results taken from the supplement of paper PMC6555819.
# What was measured:
# Experiment in all cases: PBM binding z-score (relative to random genomic background probes); higher = stronger binding; sequences stand for … in GC…GCGATTGACAGCGTAGAATGAAGG
# [1] = test system: FXR:RXRa (NR concentration 270 nM, RXRa partner concentration 90 nM)
# Method in brief: (§1)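 On custom Agilent 4×180K arrays, double-stranded probes with 34-nt variable regions carried direct-repeat seeds, single-nucleotide variants, half-site ablations or random human genomic background. Ligand-free nuclear receptor dimers were applied for 1 h, and binding was read with antibodies against each partner (one per run). Binding z-scores come from regression-normalized fluorescence, with the random background probes as reference.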
# [2] = test system: LXRa homodimer (NR concentration 270 nM)
# Method in brief: as §1
# [3] = test system: LXRb homodimer (NR concentration 270 nM)
# Method in brief: as §1
# [4] = test system: PPARg:RXRa (NR concentration 180 nM, RXRa partner concentration 90 nM)
# Method in brief: as §1
# [5] = test system: PPARg:RXRa 270nM:90nM, anti-RXR (NR concentration 270 nM, RXRa partner concentration 90 nM)
# Method in brief: as §1
# [6] = test system: PPARg:RXRa 30nM:10nM, anti-RXR (NR concentration 30 nM, RXRa partner concentration 10 nM)
# Method in brief: as §1
# [7] = test system: PPARg:RXRa 90nM:30nM, anti-RXR (NR concentration 90 nM, RXRa partner concentration 30 nM)
# Method in brief: as §1
# [8] = test system: PPARg:RXRa DBDmut IVT, anti-RXR (DBD mutation: RXRa K156A/R161A, NR concentration 270 nM, RXRa partner concentration 90 nM)
# Method in brief: as §1
# [9] = test system: LXRa:RXRa (NR concentration 270 nM, RXRa partner concentration 90 nM)
# Method in brief: as §1
# [10] = test system: PPARa:RXRa (NR concentration 270 nM, RXRa partner concentration 90 nM)
# Method in brief: as §1
Sequence,PBM binding z-score [1],PBM binding z-score [2],PBM binding z-score [3],PBM binding z-score [4],PBM binding z-score [5],PBM binding z-score [6],PBM binding z-score [7],PBM binding z-score [8],PBM binding z-score [9],PBM binding z-score [10]
ATATGTAGGTTACCTGGGGTCATTCAGACTAGGC,4.89,10.8,2.55,7.13,6.14,3.84,5.9,7.37,–,–
CCGAGAAGGTTACGAGGGGGCATTCAGTGCGAAT,4.03,1.76,–,1.9,2.99,0.996,1.72,1.32,–,–
CCTGCGAGGTCATGGTCAGCTAATCTACAGTATG,–,1.41,0.772,5.93,5.94,2.34,4.57,3.79,5.55,5.87
GCTTACGGGTCCAAGGTTATAGCATGAATAGAAT,0.369,-0.143,-0.0563,1.97,2.86,1.43,2.47,0.18,–,–
CCGAGGAGGTTACGAGGGGGCATTCAGTGCGAAT,4.41,1.63,–,2.38,3.52,0.838,2.45,1.54,–,4.29
TACCCTAGGTCATGGGCCAGTATACCACGCGAAC,5.02,6.35,2.13,4.58,4.25,1.59,3.13,1.55,–,–
TGTCAAAGTTCAAAGGTTACGTAAGTATCCACAC,7.49,5.25,2.03,–,8.17,5.91,8.13,0.119,–,–
CCGAGTAGGTTACTAGGGGGCATTCAGTGCGAAT,2.3,6.06,–,2.37,3.48,1.14,2.93,4.55,–,–
TCTATTAGTTGATTAGGGCAACCGAAACAGCGGA,–,0.193,0.613,0.303,2.14,3.65,2.63,2.02,0.552,1.05
CGTCCAAAGTCAAAGGTCAGTGAAGAGATGACGG,3.96,1.31,0.637,5.73,5.88,3.89,5.37,0.242,–,–
CCTAGTTGTTCAGGAGGTCACACACCGGATATGA,–,3.87,1.61,2.04,2.98,1.11,1.87,0.958,4.36,–
